SW480 rerep = inducers of DNA re-replication in SW480 colon cancer cells. 340,000 compounds, 1.8% hits. SW480 DNA re-replication, Hoechst DNA content imaging, 48 h. Potency, µM (titrated, usually from 46.1 µM), actives largely listed as activators; further: nearly all actives have a fitted effect of over 55% in size
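250 cells/well; 23 nL cpd via pin tool; 48 hr, 37 C, 5% CO2; Hoechst 40 min; imager read of total nuclear intensity, ex 405/em 500-530 nm.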
PINK1 expr mod = changes PINK1 expression; Potency, µM (doses to about 76.6 µM), usual class: activators; 410,000 compounds, 0.2% hits; AID 624263; PINK1 immunofluorescence, high-content cytometry, 24 h; active means well fitted activation curve with a large enough effect; inconclusive means small, poorly fitted or top-dose-only effect; cell line not stated here; further: nearly all actives have a fitted effect of over 65% in size
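Decision-based qHTS: stable cells, 24 h exposure to five compound concentrations, CCCP as control. Fixed cells stained for PINK1 plus nuclear, mitochondrial and cell markers, cytometer read.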
KB-3-1 tox = KB-3-1 parental cell cytotoxicity; KB-3-1 viability, CellTiter-Glo ATP luminescence, 72 h; Potency, µM (series often up to 46.1 µM), usual class: cytotoxic; 400,000 compounds, 1.4% hits; further: nearly all actives have a fitted effect of over 60% in size
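Viability of parental KB-3-1 cells, measured by CellTiter-Glo luminescence, followed a 72 h incubation at 37 °C with pinned compounds in phenol-red-free DMEM containing 10% FBS.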
MCF10A rerep = DNA re-replication induction in MCF 10a cells. Potency, µM (highest dose often 46.1 µM), most hits filed as activators. MCF 10A DNA re-replication, Hoechst nuclear intensity, 48 h. 350,000 compounds, 2.9% hits; further: nearly all actives have a fitted effect of over 50% in size
KB-V1 MDR tox = kills drug-selected multidrug resistant KB-V1 cells; KB-V1 MDR cells viability, CellTiter-Glo, 72 h; Potency, µM (doses to about 46.1 µM), most hits filed as cytotoxic; 400,000 compounds, 3.4% hits; further: nearly all actives have a fitted effect of over 60% in size
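Potencies derive from concentration-effect curves fitted to normalized luminescence (CellTiter-Glo) of KB-V1 cells treated for 72 h at 37 degrees C in phenol-red-free DMEM containing 10% FBS.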
Large screens that a line does not name were inactive. This is a sample that favours compounds with a hit; in the whole collection about 6.7% have one here. Unless noted, the call rests on the fitted dose curve; in most records, active means well fitted curve in the direction sought with a large enough effect; inconclusive means small, poorly fitted or top-dose-only effect, or another doubt; inactive means no such curve, though single readings can be large; an effect the other way counts as inactive or inconclusive.

Oc1ccccc1C=NNC(=S)Nc1ccc(F)cc1	KB-3-1 tox inconclusive, MCF10A rerep inconclusive
N#Cc1c(N)n(C2OC(CO)C(O)C2O)c2ncnc(N)c12 (centres undefined)	SW480 rerep inconclusive, KB-3-1 tox 0.231µM, MCF10A rerep 0.231µM, KB-V1 MDR tox 0.206µM
CCOC(=O)c1c(NC(=O)C(=O)N/N=C(\C)c2ccc(OC)cc2)sc2c1CCCCC2	KB-V1 MDR tox 3.26µM
O=C(c1cnn(-c2ccc(F)cc2)c1-n1cccc1)N1CCN(c2ccccc2)CC1	KB-3-1 tox inconclusive, KB-V1 MDR tox 23.1µM (no result: SW480 rerep, MCF10A rerep)
Cc1ccc[n+](C(C)C(=O)c2ccc(Cl)cc2)c1 (centres undefined)	none
O=C(N/N=C/c1ccccc1Br)c1cccc(S(=O)(=O)N2CCOCC2)c1	none
Cc1occc1-c1nnc(SCC(=O)NC(C)(C)C)n1C(C)c1ccccc1 (centres undefined)	none
CCCCC(=O)NC(c1ccc([N+](=O)[O-])cc1)c1c(O)ccc2ccccc12 (centres undefined)	SW480 rerep inconclusive, PINK1 expr mod inconclusive, KB-3-1 tox inconclusive, MCF10A rerep inconclusive, KB-V1 MDR tox 16µM
Cc1ccccc1OCCC(=O)Nc1cc(S(=O)(=O)N2CCOCC2)ccc1OC(C)C	KB-V1 MDR tox inconclusive
COc1ccc(NC(=O)Nc2ccc3c(c2)C(=O)N([C@@H](C)CO)C[C@@H](C)[C@@H](CN(C)S(=O)(=O)c2cccs2)O3)cc1	SW480 rerep inconclusive
Clc1ccc(-n2ncc3c(NCc4ccco4)ncnc32)cc1	SW480 rerep inconclusive, KB-3-1 tox 5.01µM, MCF10A rerep inconclusive, KB-V1 MDR tox inconclusive (no result: PINK1 expr mod)
CC(=O)OC1(C(C)=O)CCC2C3CC(C(F)(F)F)C4=CC(=O)CCC4(C)C3CCC21C (centres undefined)	SW480 rerep inconclusive
CN1CCN(C(=S)Nc2cccc(Cl)c2)CC1	KB-V1 MDR tox 13µM
CCCOc1ccc(C2C(C(=O)c3ccc(C)o3)=C(O)C(=O)N2Cc2ccco2)cc1 (centres undefined)	SW480 rerep inconclusive, KB-V1 MDR tox 18.4µM
CSCCC(NC(=O)COc1ccccc1)C(=O)N(C)CC(=O)Nc1ccc(Cl)cc1 (centres undefined)	KB-V1 MDR tox 3.66µM
Cc1cccc(C)c1NC(=O)C(c1ccnc2ccccc12)n1c(=O)c(-c2ccco2)nc2ccccc21 (centres undefined)	none (no result: SW480 rerep, PINK1 expr mod, MCF10A rerep)
COc1ccc2cc(/C=N/NC(=O)c3ccc(CN(c4cccc(Cl)c4Cl)S(C)(=O)=O)cc3)c(Cl)nc2c1	KB-3-1 tox 2.59µM, MCF10A rerep inconclusive, KB-V1 MDR tox inconclusive
O=C(NCc1ccco1)c1ccc2nc([C@@H]3O[C@H](CO)[C@H](O)[C@H](O)[C@H]3O)[nH]c2c1	none (no result: SW480 rerep, MCF10A rerep)
CC(=O)Nc1ccccc1NS(=O)(=O)c1ccc(Cl)cc1	SW480 rerep inconclusive, KB-3-1 tox inconclusive, KB-V1 MDR tox 13µM
Cc1cc(C)c2[nH]c(=O)c(CN(CC3CCCO3)C(=S)Nc3ccccc3)cc2c1 (centres undefined)	PINK1 expr mod inconclusive
Cc1cccnc1-c1cccc2c1OC(CNC(=O)C(=O)c1ccccc1)C2 (centres undefined)	none (no result: SW480 rerep, KB-3-1 tox, MCF10A rerep, KB-V1 MDR tox)
Cc1nn2c(=O)cc(COC(=O)c3ccc(NC(=O)c4cccc(Br)c4)cc3)nc2s1	none (no result: SW480 rerep, KB-3-1 tox, MCF10A rerep, KB-V1 MDR tox)
Clc1ccccc1C1CC(c2ccccc2)=Nc2ccccc2N1 (centres undefined)	KB-3-1 tox inconclusive, MCF10A rerep inconclusive
O=C(Cn1cccc1C(=O)c1ccccc1)NCc1ccccc1	KB-V1 MDR tox 23.1µM
O=C(Nc1cc(-c2nc3cc(Cl)ccc3o2)ccc1Cl)c1cc2ccccc2o1	KB-V1 MDR tox inconclusive (no result: SW480 rerep, MCF10A rerep)
C=CC(=O)N1CCC[C@@H](n2nc(-c3ccc(Oc4ccccc4)cc3)c3c(N)ncnc32)C1	KB-3-1 tox inconclusive, KB-V1 MDR tox 22µM (no result: SW480 rerep, MCF10A rerep)
Cc1ccc(CNn2cnnc2SCc2ccc(F)cc2)cc1	KB-3-1 tox inconclusive, KB-V1 MDR tox 14.6µM
COc1ccc(-c2nc3c(c(=O)[nH]c(=O)n3Cc3ccccc3)n2C)cc1	none
Cc1cc(C)c(C)c(OCCOCCN2CCOCC2)c1	none
CCCC1S/C(=N/N=C/c2ccc(OC)cc2)N(Cc2ccccc2)C1=O (centres undefined)	MCF10A rerep inconclusive
CCN(C(=O)CCc1nc(-c2ccc(OC)cc2)no1)c1cc(OC)ccc1OC	KB-3-1 tox inconclusive, KB-V1 MDR tox 16µM
CC(C)(C)OC(=O)N[C@@H](Cc1ccccc1)c1nnc(SCC(=O)O)o1	none
COc1ccc(N2CCN(Cc3nc4c(c(=O)n(C)c(=O)n4C)n3C(C)C)CC2)cc1	KB-3-1 tox 16µM (no result: SW480 rerep, MCF10A rerep)
COc1cc(/C=C2\C=CC(=O)O2)cc(OC)c1	KB-3-1 tox inconclusive
Cc1cccc(NC(=O)Cn2c(=O)oc3cc(S(=O)(=O)NCc4ccccc4)ccc32)c1	none (no result: SW480 rerep, MCF10A rerep)
COc1ccc(-c2ccc(-c3noc(C4CCCCC4)n3)c(OC)n2)cc1	KB-V1 MDR tox 16µM
COc1ccc(C(=O)/C=C/C(=O)N(CC(=O)NC2CCCCC2)Cc2ccccc2)c(O)c1	SW480 rerep 6.5µM, KB-3-1 tox inconclusive, MCF10A rerep inconclusive
Cc1nc2ccc(NC(=S)N3CCCC3)cc2nc1C	MCF10A rerep 0.73µM
COc1ccc(C(C)=O)cc1CSc1nnc(-c2ccccc2O)n1-c1ccccc1	none
CCOC(=O)CSc1nc(-c2ccc3c(c2)OCO3)ccc1C#N	MCF10A rerep 16.4µM, KB-V1 MDR tox inconclusive
Cc1ccc(CNC(=O)C2CC(c3cccc([N+](=O)[O-])c3)=NO2)cc1 (centres undefined)	SW480 rerep inconclusive, MCF10A rerep 2.1µM
COC(=O)c1cc2c(=O)n3ccccc3nc2n(Cc2cccnc2)c1=N	SW480 rerep inconclusive, MCF10A rerep inconclusive
O=C(Nc1cccc(C(=O)N2CCCCC2)c1)c1nsc2ccccc12	none (no result: SW480 rerep, MCF10A rerep)
CCCCC[C@H](O)/C=C/C1C(=O)C=C[C@H]1C/C=C\CCCC(=O)OC (some centres undefined)	MCF10A rerep 18.4µM
Cc1cc2c([nH]c3ccccc32)c(C)n1	MCF10A rerep inconclusive
CC(=O)NC[C@H]1O[C@@H](n2ccc(N)nc2=O)[C@H](O)[C@@H]1O	none (no result: SW480 rerep, MCF10A rerep)
CCCc1cc(C(=O)Cc2ccc(F)cc2)c(O)cc1O	PINK1 expr mod inconclusive, MCF10A rerep inconclusive
COc1cc(C)ccc1OCCOCCOc1ccccc1[N+](=O)[O-]	none
Nc1ncnc2c1ncn2[C@@H]1O[C@H](CO)[C@@H](O)[C@@H]1O	MCF10A rerep 7.31µM
O=c1[nH]c(=S)[nH]c2c1[C@H](CCc1cccc(Cl)c1)O[C@H](C1CCCC1)C2	none (no result: SW480 rerep, MCF10A rerep)
CCc1ccc(C(O)c2ncc(-c3ccccc3F)[nH]2)cc1 (centres undefined)	none (no result: SW480 rerep, MCF10A rerep)
Cc1ccc(NC(=S)N/N=C/c2c(C)nn(-c3ccccc3)c2N2CCCC2)cc1	MCF10A rerep inconclusive
CN(c1ccccc1)S(=O)(=O)c1cccc(NC(=O)COc2cccc([N+](=O)[O-])c2)c1	KB-V1 MDR tox 18µM
COc1ccc(C2Nc3ccccc3C(=O)N2Cc2ccco2)cc1COc1c(C)cccc1C (centres undefined)	KB-3-1 tox 16µM (no result: SW480 rerep, MCF10A rerep)
CCn1ncc(Br)c1C(=O)Nc1ccccc1C(F)(F)F	none
CCC(=O)N1CCN(c2ccc(NC(=O)c3ccc(Br)o3)cc2)CC1	SW480 rerep 21µM

Compound activity: PubChem, National Center for Advancing Translational Sciences (NCATS)
